A selection: hits, their analogues and other compounds. The true share with any hit is near 1.6%.
KCNQ2 enhance – KCNQ2 (rat) channel potentiation; CHO-K1 KCNQ2, FluxOR thallium flux fluorescence; hits give high values; B-score at 10 µM; O88943; actives 0.54% (n = 310,000); AID 2239;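 active means fluorescence ratio B-score at least 3 SD of library B-scores, with initial fluorescence B-score within 3 of them, cut at about 5.3 in these data; same plate scores as AID 2156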;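 further: B-score of peak minus minimum over baseline fluorescence ratio after K+ and Tl+ stimulus; positive B-score means potentiation of KCNQ2 with more thallium influx and brighter signal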
KCNQ2 block – KCNQ2 (rat) channel inhibition | O88943 | CHO-K1 KCNQ2, FluxOR thallium flux, 20 min; hits give low values | B-score at 10 µM | actives 1.1% (n = 310,000);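 active means fluorescence ratio B-score at most minus 3 library SDs, with starting brightness B-score within 2 library SDs, cut at about -5.5 in these data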
Kir21 conf inh – confirmation of mouse Kir2.1 potassium channel inhibitors; shares compounds with KCNQ2 enhance; Kir2.1-expressing cells, FluxOR thallium flux fluorescence; hits give low values; Tl flux remaining, % of negative control (hits give low values), % at 10 µM; actives 41% (n = 2,300); AID 2032;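 active means Primary-screen hit whose thallium flux fell at least 3 control SD below untreated wells in both duplicates, with normal baseline fluorescence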;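 further: 0% = blank wells without stimulus and 100% = stimulated no-compound controls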
HEK293 ctr – alters thallium flux in parental HEK293 cells, Kir2.1 counter-screen. shares compounds with KCNQ2 enhance. FluxOR thallium flux fluorescence; 0% = unstimulated blank wells. FluxOR signal as % of negative control (100 = no effect), % at 10 µM. actives 19% (n = 2,300). AID 2105;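 active means dye signal at least 3 control SD above or below untreated wells in both duplicates, raw fluorescence within 3, either direction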;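 further: percent is based on the flux ratio of peak minus minimum fluorescence over baseline F0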
CHO-K1 ctr – counter-screen for KCNQ2 potentiators: effect in parental CHO-K1 cells; activity increase over 3SD of controls, % at 10 µM; FluxOR thallium flux fluorescence; zero = vehicle mean+3SD, 100% = vehicle-minus-blank window; actives 43% (n = 1,200); AID 2282; shares compounds with KCNQ2 enhance;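 active means signal rise of at least 3 SD above the untreated control mean, in both duplicate wells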;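 further: counter screen of KCNQ2 potentiator hits so any rise reflects channel-independent effects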
KCNQ1 sel pot – tests whether KCNQ2 potentiators also act on human KCNQ1; shares compounds with KCNQ2 enhance; CHO KCNQ1 stable, FluxOR thallium flux fluorescence; beyond 3SD, as % of vehicle-control signal; activation over 3SD threshold, % at 10 µM; actives 28% (n = 1,200); AID 2283;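 active means fluorescence ratio rise of at least 3 SD of vehicle wells above their mean, in both replicate wells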;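 further: 0% = vehicle mean plus 3 SD and 100% = vehicle minus unstimulated blank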
KCNQ2 pot confirm – confirmation of rat KCNQ2 potassium channel potentiators; shares compounds with KCNQ2 enhance; CHO-KCNQ2 cells, FluxOR thallium flux fluorescence; potentiation, less the hit threshold, % at 10 µM; actives 68% (n = 1,200);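 active means fluorescence ratio rising 3 SD or more over the vehicle control mean in both replicates, plus primary screen hit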;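 further: peak minus minimum thallium fluorescence divided by baseline after K/Tl stimulus; 0% = vehicle mean plus 3 SD and 100% = vehicle minus unstimulated blank difference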
Kir21 spec – selectivity of KCNQ2 potentiators: effect on mouse Kir2.1; HEK293 Kir2.1, FluxOR thallium flux fluorescence; actives 2% (n = 1,200); activity over 3SD threshold, % at 10 µM; AID 2345; shares compounds with KCNQ2 enhance;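 active means fluorescence ratio rise of at least 3 SD above the vehicle-control mean, seen in both replicates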;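 further: 0% = vehicle mean plus 3 SD and 100% = vehicle minus no-stimulus blank window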
KCNQ2 W236L MoA – rat KCNQ2 W236L mutant potentiation by KCNQ2 potentiators. CHO KCNQ2-W236L, automated patch clamp current. shares compounds with KCNQ2 enhance. current increase over 3SD of negative controls (%), hits give high values, % at 25 µM. actives 10% (n = 940). AID 2558;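 active means current increase at least 3 SD of the untreated controls above them in both duplicate recordings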
Target sequence (O88943 whole entry W236L, looked up): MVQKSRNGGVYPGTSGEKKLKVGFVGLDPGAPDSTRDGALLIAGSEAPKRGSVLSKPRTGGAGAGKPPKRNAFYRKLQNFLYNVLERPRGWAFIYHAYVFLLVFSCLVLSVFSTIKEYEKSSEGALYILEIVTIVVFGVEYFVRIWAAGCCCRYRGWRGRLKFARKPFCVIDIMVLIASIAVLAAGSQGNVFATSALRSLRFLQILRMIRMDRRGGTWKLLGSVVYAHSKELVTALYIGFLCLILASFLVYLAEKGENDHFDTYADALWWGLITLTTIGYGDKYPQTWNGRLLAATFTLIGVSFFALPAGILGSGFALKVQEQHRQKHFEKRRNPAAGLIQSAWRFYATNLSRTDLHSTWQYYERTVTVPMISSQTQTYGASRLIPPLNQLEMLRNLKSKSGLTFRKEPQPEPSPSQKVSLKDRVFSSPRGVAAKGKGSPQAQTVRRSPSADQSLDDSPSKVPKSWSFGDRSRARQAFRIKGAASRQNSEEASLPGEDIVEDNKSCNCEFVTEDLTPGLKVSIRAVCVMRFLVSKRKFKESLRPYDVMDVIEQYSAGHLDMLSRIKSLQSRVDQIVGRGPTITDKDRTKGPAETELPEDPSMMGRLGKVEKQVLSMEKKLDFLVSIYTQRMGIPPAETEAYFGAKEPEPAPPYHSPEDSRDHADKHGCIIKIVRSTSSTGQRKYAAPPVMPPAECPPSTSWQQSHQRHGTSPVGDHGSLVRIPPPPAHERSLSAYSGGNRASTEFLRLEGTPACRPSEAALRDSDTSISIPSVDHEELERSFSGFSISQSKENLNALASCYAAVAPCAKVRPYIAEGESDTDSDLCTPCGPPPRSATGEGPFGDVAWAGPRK
* marks the source's active call; other numbers are inactive results; i = inactive; · = no result shown.

SMILES | KCNQ2 enhance | KCNQ2 block | Kir21 conf inh | HEK293 ctr | others
C=CCc1ccc(OCC(O)CN2CCc3ccccc3C2)c(OC)c1 (configuration not stated) | · | i | 30%* | i
COc1ccc(-n2c(CCc3ccccc3)nnc2SCC(=O)NCc2ccccc2)cc1 | · | i | · | ·
COC(CN(C)C(=O)c1ccc2c(c1)NC(=O)c1ccccc1S2)OC | 0.34 | i | · | ·
Cn1nnnc1SCCNC(=O)C1CCC(=O)N(Cc2ccc(Cl)cc2)C1 (configuration not stated) | 0.5 | i | · | ·
Fc1ccc(-c2cc(C(F)(F)F)nc(-n3cncn3)n2)cc1 | 6.2* | i | i | i | CHO-K1 ctr=-11;KCNQ1 sel pot=-11;KCNQ2 pot confirm=19*;Kir21 spec=-14;KCNQ2 W236L MoA=i
CCOC(=O)c1cnn(-c2ccccc2)c1NC(=O)CN1CCCCC1 | · | i | · | ·
CC(C)NS(=O)(=O)c1ccc(OCC(=O)Nc2cccc(F)c2)cc1 | · | i | · | ·
O=C(NCCCNC(=O)c1cnccn1)c1ccc(Br)cc1 | · | i | · | ·
COC(=O)c1cccc(NC(=S)Nc2ccc(Cl)c(Cl)c2)c1 | 5.4* | i | i | i | CHO-K1 ctr=-9;KCNQ1 sel pot=1.4*;KCNQ2 pot confirm=-1;Kir21 spec=-40;KCNQ2 W236L MoA=i
CCn1c(=O)c(-c2cc(=O)[nH][nH]2)c(O)c2ccccc21 | · | i | · | ·
CC(Cc1ccc(O)c(O)c1)C(C)Cc1ccc(O)c(O)c1 (configuration not stated) | · | i | 18%* | 56%*
COc1ccc(/C=C/C(=O)NNC(=O)c2cc(C)oc2C)cc1 | 0.7 | i | · | ·
Cc1cccn2c(/C=N/OCc3cccc(F)c3)c(-c3ccc(Cl)cc3)nc12 | · | i | · | ·
COC(=O)c1sc(NC(=O)c2ccco2)nc1C | 0.18 | i | · | ·
C=CCn1c(SCc2ccc(Br)cc2F)nc2cc(C(=O)O)ccc2c1=O | 5.3* | i | i | i | CHO-K1 ctr=-15;KCNQ1 sel pot=-20;KCNQ2 pot confirm=-2;Kir21 spec=-29;KCNQ2 W236L MoA=i
Oc1ccccc1Nc1nc(NCc2ccco2)c2ccccc2n1 | · | i | · | ·
O=C(NCc1ccccc1Cl)c1cc(C(=O)C2CC2)c[nH]1 | · | i | · | ·
Cc1cc(SCC(=O)OCC(=O)N2CCCC2=O)c(C)cc1Br | 1.1 | i | i | i
Cc1ccc(C(=O)Nc2cccc3ccccc23)cc1 | 0.99 | i | · | ·
Cc1ccc(-c2nc(NCC3CCCO3)sc2C)cc1 (configuration not stated) | · | i | · | ·
CC1CCN(C(=O)c2ccc(S(=O)(=O)NCc3ccco3)cc2)CC1 | · | i | · | ·
Cc1ccc(C)c(NC(=O)CSc2nc3nc(-c4cccs4)cc(C(F)(F)F)c3c(=O)[nH]2)c1 | 6.4* | i | i | i | CHO-K1 ctr=-8;KCNQ1 sel pot=34*;KCNQ2 pot confirm=-97;Kir21 spec=-35
COc1cc(NC(=O)c2cc(-c3ccccc3)on2)cc(OC)c1OC | · | i | · | ·
Cc1cc(OCc2cc(C(=O)NCc3csc(C(C)C)n3)no2)cc(C)c1Cl | · | i | · | ·
CCCN(Cc1ccccc1)C(=S)NC(=O)c1ccccc1[N+](=O)[O-] | 13* | i | i | 450%* | CHO-K1 ctr=5.8*;KCNQ1 sel pot=-22;KCNQ2 pot confirm=60*;Kir21 spec=-17;KCNQ2 W236L MoA=i
SMILES | KCNQ2 enhance | KCNQ2 block | Kir21 conf inh | HEK293 ctr | others
CSc1ccc(/C=C/C(=O)N2CCN(c3ccccn3)CC2)cc1 | 0.13 | i | · | ·
Cc1sc2ncnc(SCC(=O)c3cccs3)c2c1C | 6.9* | i | i | i | CHO-K1 ctr=-17;KCNQ1 sel pot=-5;KCNQ2 pot confirm=-9;Kir21 spec=-31;KCNQ2 W236L MoA=i
c1ccc(-c2nc(N3CCCCC3)nc3ccccc23)cc1 | · | i | · | ·
COc1cc(/C=C2/SC(=S)N(CC(=O)O)C2=O)ccc1OCC(=O)Nc1ccc(C)c(C)c1 | · | i | i | i
Cc1ccc(-n2nc(C)c3c(C)c(CCC(=O)NCC4CCCO4)c(=O)n(C)c32)cc1 (configuration not stated) | 0.6 | i | · | ·
O=C(COC(=O)Cc1c[nH]c2ccccc12)NC1CCCCC1 | 0.06 | i | 42%* | i
CCCCn1c(N)c(N(CCOC)C(=O)COc2ccc(OCC)cc2)c(=O)[nH]c1=O | 0.94 | i | · | ·
O=C(COC(=O)C1CCC(=O)N1)Nc1ccc(Oc2ccccc2)cc1 (configuration not stated) | 7.6* | i | i | i | CHO-K1 ctr=2.8*;KCNQ1 sel pot=-28;KCNQ2 pot confirm=-13;Kir21 spec=-31
NC(=O)NCCCC(NC(=O)c1ccc(C#CC2(O)CCCCC2)cc1)C(=O)O (configuration not stated) | 0.68 | i | · | ·
O=C(CNC(=O)C12CC3CC(CC(C3)C1)C2)N/N=C\c1ccccn1 | · | i | · | ·
COc1ccccc1OCC(=O)Nc1ccccc1C(=O)N1CCCC1 | 0.04 | i | · | ·
C=CCn1c(SCc2ccc(C(=O)NCCO)cc2)nc2sc(C)c(C)c2c1=O | · | i | · | ·
CCc1nnc(NC(=O)c2nc(S(=O)(=O)Cc3ccccc3)ncc2Cl)s1 | 12* | i | i | i | CHO-K1 ctr=97*;KCNQ1 sel pot=-19;KCNQ2 pot confirm=87*;Kir21 spec=-44;KCNQ2 W236L MoA=70%*
CNc1cc(CSc2ccc(Cl)cc2)nc(C)n1 | 1.2 | i | · | ·
CC(C)[C@@H](C(=O)N1CCCC1)N1C(=O)N2CCc3c([nH]c4ccccc34)[C@@]2(C)C1=O | 0.1 | i | · | ·
CC(C)C[C@H](NC(=O)[C@@H]1Cc2ccccc2CN1)C(=O)Nc1ccc(C(C)C)cc1 | · | i | · | ·
CCN(c1nc(C)cc(OC)n1)S(=O)(=O)c1ccccc1 | · | i | 56%* | 74%*
CC(C)c1ccc(C(C)NC(=S)NC2CCCCC2)cc1 (configuration not stated) | 16* | i | i | i | CHO-K1 ctr=-3;KCNQ1 sel pot=-20;KCNQ2 pot confirm=39*;Kir21 spec=-42;KCNQ2 W236L MoA=i
CCOC(=O)N(NC(=O)C(O)(C(C)C)C(C)C)c1ccccc1 | · | i | · | ·
CCN(c1cccc(C)c1)S(=O)(=O)c1ccc2c(c1)NC(=O)CS2 | · | i | 62%* | i
